About 610 (0.16%) of roughly 390,000 compounds were called active. A call without a number means that no potency is given here. Roughly 4% stayed inconclusive and do not appear here. The sample holds actives, similar compounds and a random draw of the others, so the mix is not that of the screen. Calls follow the shape of the dose curve; as a rule, active = well fitted inhibition curve with a large enough effect; inconclusive = small, poorly fitted or top-dose-only effect, or effect the other way, or another doubt; inactive = no such curve, though single readings can be large or run the other way.
Experiment: Nrf2 qHTS screen for inhibitors: counterscreen for cytotoxicity
Details: A549 ARE-Fluc cells, CellTiter-Fluor viability, 18-24 h; series mostly up to 46 µM
From the text: NIH Molecular Libraries Probe Production Network [MLPCN]
NIH Chemical Genomics Center [NCGC]
Assay Provider: Shyam Biswal, Johns Hopkins University
Nrf2 is a transcription factor that maintains cellular redox homoestasis and protects cells from xenobiotics. Nrf2 binds to the antioxidant response element (ARE) to induce gene expression of a broad spectrum of genes that encode for antioxidants. […] Finding a small molecule that act as an inhibitor of Nrf2 function would represent a novel therapeutic target that could lead to improvement in survival of patients undergoing chemo- and/or radio- therapy.
So here we implemented a counterscreen to weed out the cytotoxic compounds.
1. Shibata, T., et al., Genetic Alteration of Keap1 Confers Constitutive Nrf2 Activation and Resistance to Chemotherapy in Gallbladder Cancer. Gastroenterology, 2008.
2. Sjoblom, T., et al., The consensus coding sequences of human breast and colorectal cancers. Science, 2006. 314(5797): p. 268-74.
NCGC Assay Protocol Summary:
A concentration-response assay was performed with A549 ARE_Fluc cells which are suspended in 5% FBS OPTI-MEM. Five uL were dispensed into 1536-well white TC-treated plate using the Kalypsys dispenser to achieve a density of 5000 cells/well in all columns except column 1. The plate is incubated at 37deg C at 5% CO2 for 2 hours before 23 nL of compounds are added with the Kalypsys pin tool equipped with a 1,536-pin array containing 10-nL slotted pins (FP1S10, 0.457-mm diameter, 50.8 mm long; V&P Scientific). The control compounds Budesonide and Staurosporine are both added at a concentration of 2mM and Budesonide is also added as a 1:10 titration, starting at 200uM, to achieve dose-response. After an 18-24 hour incubation at 37deg C at 5% CO2, 5ul of medium is added to column 1. Afterwards 1ul of 5x of CellTiter-Fluor (Promega) is added to every well. The plate is then incubated at 37deg C at 5% CO2 for 30 minutes before they are read on the ViewLux (Perkin Elmer) for a fluorescent read Ex=405(10)/Em=525(10) for a 3 second exposure, 2x binning, and high gain. Then 3 uL of 3x BugLite is dispensed into all wells and the plate is incubated at ambient room temperature for 15 minutes. Afterwards another ViewLux read is performed using the clear filter to get a luminescent read with the settings of 40 second exposure, 2x binning, and high gain. Cytotoxicity is assessed through the first fluorescent read and then biochemical activity against Nrf2 is measured in the luminescent read.
Potency is read from the fitted curve at half-maximal effect.

Compound | Potency
O=C1CCCC2=C1[C@@]1(CCC(c3ccccc3)C1)N=C(Nc1nc3ccccc3o1)N2 (some centres not stated) | inactive
CCOC(=O)CNC(=O)c1cc2c(=O)n3cccc(C)c3nc2s1 | inactive
COc1ccc(C2Nc3ccc(NC(=O)COC(C)=O)cc3C(=O)N2Cc2ccccc2)cc1COc1ccc(NC(C)=O)cc1 (configuration not stated) | inactive
Oc1ccc(Br)cc1C1C=C(c2ccc3c(c2)OCO3)NC(c2ccc(Cl)cc2)N1 (configuration not stated) | inactive
O=C1C[C@@H](c2ccc3ccccc3c2)N1S(=O)(=O)c1ccccc1[N+](=O)[O-] | inactive
CCCN1CCC(=O)N(C(CSc2ccc(C)cc2)Cc2ccccc2)CC1 (configuration not stated) | inactive
Cc1noc(C)c1-c1ccc2ncnc(NCc3ccc4[nH]ccc4c3)c2c1 | inactive
CCOc1ccc(-c2n[nH]c3c2C(c2ccccc2OC)N(c2ccc(Br)cc2)C3=O)cc1 (configuration not stated) | inactive
CC1CC(=NNC(=O)C2COc3ccccc3O2)CC(C)(C)C1 (configuration not stated) | inactive
O=C(NC(c1ccco1)c1cc(Cl)c2cccnc2c1O)c1ccccc1 (configuration not stated) | inactive
CCOc1ccc(Br)cc1S(=O)(=O)Nc1cccc(S(=O)(=O)N(CC)CC)c1 | inactive
CNC(=O)[C@]1(C(F)(F)F)C[C@H](CCc2ccccc2)CCCO1 | inactive
CC(Nc1ncnc2ccc(-c3ccc4c(c3)OCO4)cc12)c1ccco1 (configuration not stated) | inactive
Cc1ccc(/C=C2/SC(=S)N(CCC(=O)NCCCN3CCOCC3)C2=O)cc1 | 14.6 µM (active)
CC[n+]1cc(C)ccc1/C=C/c1ccc(N(C)C)cc1 | 9.2 µM (active)
O=C(Nc1nc2ccc([N+](=O)[O-])cc2s1)c1ccc(S(=O)(=O)N2CCCc3ccccc32)cc1 | 9.2 µM (active)
COc1ccc(C2Nc3ccccc3C(=O)N2Cc2ccc(Cl)cc2)cc1COc1ccc(NC(C)=O)cc1 (configuration not stated) | inactive
O=C(CSc1nnc(-c2ccccc2F)o1)Nc1cccc(C(F)(F)F)c1 | inactive
O=C1CCc2cc(S(=O)(=O)Nc3cccc(Oc4ccccc4)c3)ccc2N1 | inactive
CSc1ncc(Cl)c(C(=O)Nc2ccc(S(=O)(=O)N3CCCC(C)C3)cc2)n1 (configuration not stated) | inactive
O=C(CNC(=O)c1ccc(Cl)c(C(F)(F)F)c1)OC(C(=O)Nc1cc(C(F)(F)F)ccc1Cl)c1ccccc1 (configuration not stated) | inactive
COc1ccc(C2Nc3cccc(OC)c3C(=O)N2Cc2ccccc2)cc1COc1ccc(NC(C)=O)cc1 (configuration not stated) | inactive
O=C1CN(Cc2ccccc2)S(=O)(=O)c2ccccc21 | inactive
CCN(CC)CCC(c1ccc2c(c1)OCO2)c1c(OC)cc(OC)c2c(-c3ccccc3)cc(=O)oc12 (configuration not stated) | inactive

Compound | Potency
O=C(Nc1cccc(S(=O)(=O)Nc2ccc(Cl)cc2)c1)c1ccc2c(c1)OCCO2 | 16.4 µM (active)
Cc1ccc(S(=O)(=O)N2CCN(c3nc(-n4cnc5ccccc54)nc4ccccc34)CC2)cc1 | inactive
Cc1cc(C)n2ncc(C(=O)N3CCCC3)c2n1 | inactive
CCN1C(=O)c2ccccc2Sc2ccc(NC(=O)Cc3ccc(OC)cc3)cc21 | inactive
Cc1ccc(-c2nc(=N)sn2Cc2ccccc2)cc1 | inactive
Cc1cc(NS(=O)(=O)c2ccc3oc(=O)c4ncn(C)c4c3c2)ccc1Br | inactive
Cc1noc(C)c1-c1ccc2ncnc(NCc3ccc(F)c(F)c3)c2c1 | inactive
COc1cc(C(CCN2CCN(c3ccccc3)CC2)c2c(OC)cc(OC)c3ccc(=O)oc23)cc(OC)c1OC (configuration not stated) | inactive
COc1cc(F)c(S(=O)(=O)N2CCCN(S(=O)(=O)c3ccc(N)cc3)CC2)c(F)c1 | inactive
CC(=NNC(=S)N1CCCCCC1)c1ccccn1 | 20.6 µM (active)
CCOc1cc(C2C(C(=O)Nc3ccc(OC)cc3)=C(C)Nc3nc(SC)nn32)ccc1O (configuration not stated) | inactive
Cc1nc(N2CCOCC2)c2c(C(=O)NCc3cccc(Cl)c3)c(C)oc2n1 | inactive
COc1ccc(C(=O)NC(=S)N2CCNC(=O)C2CC(=O)OC(C)C)cc1 (configuration not stated) | inactive
CCCS(=O)(=O)Nc1cccc(-c2cn3ccsc3n2)c1 | inactive
O=C1NS(=O)(=O)c2ccccc21 | inactive
CC(/C=C/c1ccco1)=N/NC(=O)C1COc2ccccc2O1 (configuration not stated) | inactive
CCCN1CCC(=O)N(C(CSc2ccc(OC)cc2)Cc2ccccc2)CC1 (configuration not stated) | inactive
CN1CCOc2cc(S(=O)(=O)N3CCN(S(=O)(=O)c4c(F)cccc4F)CC3)cnc21 | inactive
COc1ccc2c(Sc3ccc(C)cc3)c(C(=O)NC(C)c3ccccc3)[nH]c2c1 (configuration not stated) | inactive
OC[C@@H]1O[C@H](n2cnc3c(SCc4ccccc4)ncnc32)[C@H](O)[C@H]1O | inactive
COCC(C)NCc1cc(Br)ccc1OC (configuration not stated) | inactive
Cc1ccc(S(=O)(=O)NC(N)=NCCC[C@@H](NC(=O)CNC(=O)c2ccccc2)C(=O)Nc2cc(C(F)(F)F)ccc2Cl)cc1 | inactive
CNC(=O)CN1C(=O)c2cccnc2Sc2ccccc21 | inactive
